Columns and labels:
Test in all cases: PBM binding z-score (relative to random genomic background probes); higher = stronger binding; sequences stand for … in GC…GCGATTGACAGCGTAGAATGAAGG
[1] = test system: PPARg:RXRa DBDmut IVT, anti-RXR (DBD mutation: RXRa K156A/R161A, NR concentration 270 nM, RXRa partner concentration 90 nM)
In short: (§1)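 Probes were double-stranded and carried 34-nt variable regions with direct-repeat seeds, single-nucleotide variants, half-site ablations and random human genomic background sequences, printed on custom Agilent 4×180K protein-binding microarrays. Arrays were incubated 1 h with ligand-free nuclear receptor dimers in PBS pH 7.4, 2% milk, 0.02% Triton X-100, 1 mM DTT, 0.2 mg/mL BSA and 0.4 mg/ml salmon testes DNA. Antibodies against each partner (one per run) detected binding, and scanned fluorescence was regression-normalized. Binding z-scores use the random background probes as reference.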

[2] = test system: PPARg:RXRa IVT, anti-PPARg (NR concentration 270 nM, RXRa partner concentration 90 nM)
In short: as §1

[3] = test system: PPARg DBDmut:RXRa IVT, anti-PPARg (DBD mutation: PPARg1 K132A/R137A, NR concentration 270 nM, RXRa partner concentration 90 nM)
In short: as §1

[4] = test system: PPARg DBDmut IVT, anti-PPARg (DBD mutation: PPARg1 K132A/R137A, NR concentration 270 nM)
In short: as §1

[5] = test system: PPARg homodimer (NR concentration 180 nM)
In short: as §1

[6] = test system: PXR:RXRa (NR concentration 270 nM, RXRa partner concentration 90 nM)
In short: as §1

[7] = test system: PXR homodimer (NR concentration 270 nM)
In short: as §1

[8] = test system: RARa:RXR (NR concentration 270 nM, RXRa partner concentration 90 nM)
In short: as §1

[9] = test system: RARa homodimer (NR concentration 270 nM)
In short: as §1

[10] = test system: RARb:RXRa (NR concentration 270 nM, RXRa partner concentration 90 nM)
In short: as §1

[11] = test system: RARb homodimer (NR concentration 270 nM)
In short: as §1

[12] = test system: RARg:RXRa (NR concentration 270 nM, RXRa partner concentration 90 nM)
In short: as §1

[13] = test system: RARg homodimer (NR concentration 270 nM)
In short: as §1

[14] = test system: RXRa DBDmut IVT, anti-RXR (DBD mutation: RXRa K156A/R161A, NR concentration 90 nM)
In short: as §1

[15] = test system: RXRa homodimer (NR concentration 180 nM)
In short: as §1

[16] = test system: THRa:RXRa (NR concentration 90 nM, RXRa partner concentration 90 nM)
In short: as §1

[17] = test system: THRa homodimer (NR concentration 90 nM)
In short: as §1

[18] = test system: VDR:RXRa (NR concentration 270 nM, RXRa partner concentration 90 nM)
In short: as §1

[19] = test system: VDR homodimer (NR concentration 270 nM)
In short: as §1

Sequence	PBM binding z-score [1]	PBM binding z-score [2]	PBM binding z-score [3]	PBM binding z-score [4]	PBM binding z-score [5]	PBM binding z-score [6]	PBM binding z-score [7]	PBM binding z-score [8]	PBM binding z-score [9]	PBM binding z-score [10]	PBM binding z-score [11]	PBM binding z-score [12]	PBM binding z-score [13]	PBM binding z-score [14]	PBM binding z-score [15]	PBM binding z-score [16]	PBM binding z-score [17]	PBM binding z-score [18]	PBM binding z-score [19]
CTCGAAAGGTCGTGTTCAGGTGAGTATACCAAAC	0.51	1.95	0.275	1.56	1.51	3.14	0.411	3.85	0.304	3.78	2.87	4.55	3.44	2.35	4.3	4.17	1.16	3.35	1.16
CGTCCCAGGTCAGCAGGTCAGTGAAAGCGACGTG	1.69	2.71	-0.717	-0.861	1.2	2.16	-0.206	3.19	0.0121	4.12	3.99	4.83	4.51	0.368	3.25	3.56	2.19	2.54	0.573
CCTACTGGGCCAAGGTCACTGATCAGTCAAAGCA	4.22	4.98	-0.183	-0.598	2.26	3.02	0.241	3.49	0.0362	3.73	3.91	4.17	4.29	0.302	3.92	3.6	2.65	2.92	2
ACCTCTAGGTAAAGTTCAGTGAAAGATCGATAGA	1.91	1.47	-0.268	0.284	0.684	1.61	1.03	0.806	0.172	2.41	2.27	1.59	2.19	1.47	0.983	0.866	-0.127	0.835	1.51
ATCTCTAGGTATAAGTTCAGTGAATCCCGAGGAT	0.227	0.858	1.41	1.22	0.751	1.44	2.32	0.493	1.02	1.73	1.42	1.17	1.31	0.993	0.674	0.824	0.567	0.837	2.79
CGTCCAAGGTCAATGCTAGGTCAGTGATAGCATT	3.49	4.23	0.259	0.244	6.16	5.12	2	6.2	2.14	5.21	5.15	7.48	6.91	3.87	5.32	4.38	3.02	4.92	3.54
AGTCAAAGTTCACTAGGAAACGTAAGATTCAGCT	0.0474	2.6	1.13	0.557	2.18	3.61	2.13	2.66	0.899	4.84	3.48	4.86	5.62	3.98	3.71	1.3	-0.55	3.48	3.64
TCATATAGGTAATACAGATGAAAGTCGGCATCTA	3.53	2.32	1.22	1.05	0.725	0.46	0.387	0.646	1.28	0.19	-0.481	0.349	0.543	1.28	1.09	-0.0206	-0.254	0.886	0.0563
GTACCAAGGTGAATAAGTCGTTGATGAGTAGGCG	1.47	1.77	-0.113	0.912	0.706	-0.129	0.166	0.233	0.8	1.27	0.43	0.827	0.671	-0.0366	0.742	1.21	0.531	0.0767	0.148
CCTAATGGGCCATCAGGTCATTGATATCAACGTT	3.13	3.41	-0.226	0.112	1.81	1.84	0.78	2.18	0.44	2.15	2.76	2.27	2.23	0.496	1.39	3.38	2.92	2.04	1.57
GCATATAGGTAATACAAGGTGAAACTCCGATTGT	4.64	3.25	1.19	0.842	0.705	0.857	-0.379	1.52	0.524	0.667	0.806	0.886	0.775	0.602	1.06	4.51	1.21	0.732	0.121
TATACACGGTCAAAGGCCAGAGTACGAATGTCGA	0.134	2.39	1.55	1.14	1.12	0.507	0.583	1.13	0.418	2.85	2.33	2.53	2.87	0.0328	1.45	0.581	-0.253	0.598	0.761
ATCTCGAGGTAACCAAGTTCAGTGAATGCCGAAC	0.433	1.72	0.594	0.0274	-0.0303	3.06	2.57	1.04	-0.305	1.5	1.62	0.86	1.02	0.865	0.825	2.41	0.867	5.47	3.01
AGAACGAGAGCACGCTGAGTTGATAGCAGAGTAG	0.0563	-0.2	-0.0826	-0.875	-0.952	-0.515	-0.415	-0.666	-1.23	-0.39	-1.13	-0.185	0.0866	-0.192	-0.166	-0.571	-1.24	-0.462	-0.355
ATCTCTATGTAAAAGTTCAGTGAATCCCGAGGAT	-0.373	1.21	1.18	0.786	1.41	1.78	1.21	1.08	0.424	2.23	2.26	1.61	1.8	1.05	1.11	0.505	0.00559	1.2	1.6
AGAACGAGGGCACGCTGAGTTGATACCAGAGTAG	4.16	3.75	0.259	-0.00374	0.189	1.25	0.342	0.748	-0.804	2.36	1.13	1.91	2.16	1.46	1.44	1.74	0.271	2.23	1.98
AGAATGAGGGTATTAAGATCAGGGAATTGCGGTC	1.71	0.923	0.443	0.824	0.506	0.0196	0.451	0.253	0.44	0.4	0.61	0.0247	0.0754	0.633	0.379	0.534	0.27	0.128	0.315
CCGACTGGGGCAAAGGTTACAATACTCAGTACGA	4.99	6.06	0.209	0.0744	1.56	2.63	-0.0818	4.23	0.27	2.55	2.22	3.61	2.01	0.382	4.11	1.8	-0.161	1.71	0.239
CGAACTAGGCCAAGGACAGTGAATCTCCGCACGC	6.24	4.83	0.31	-0.452	-0.431	-0.557	-0.632	-0.45	-0.416	0.81	0.591	-0.0156	0.663	0.163	-0.0922	1.35	0.94	-0.579	-0.0931
CACGAAAGGTCGGTTGAGGTGAGTATACGGATAA	0.197	1.19	1.19	0.977	1.22	3.42	0.224	2.96	0.255	3.18	2.56	2.89	3.15	0.785	2.36	5.03	1.69	2.37	0.932
TCATATAGGTAAAGGTGAAAGTAGAACGATATGA	4.02	4.56	2.33	2.14	1.55	1.08	-0.104	1.42	0.341	2.02	1.35	1.71	1.43	0.637	2.2	1.36	-0.513	1.01	-0.148
CGTACAAGGTCAGCAGGTCAGTGAAAGCGACGTG	3.86	4.79	1.35	0.315	3.51	3.82	0.382	5.17	1.11	5.23	5.11	6.42	6.72	3.07	5.36	3.93	2.42	4.16	1.68
TCGAGTAGGTTAGTCGGGGCACTCAGCCAACATA	2.29	2.16	-0.475	-0.114	0.481	0.0586	-0.241	0.247	-0.581	0.524	0.461	0.0814	-0.0518	0.105	0.249	1.35	-0.252	1.2	0.195
TCTGCTAGGTCAACGATGGTCAGCTTATCTGCTA	4.15	4.27	2.31	1.16	0.812	1.76	-0.682	2.5	-0.672	4.22	3.56	4.14	4.75	1.26	2.49	3.22	0.783	1.63	-0.342
CCGACTGGGGCAAGGGTTACCATACTCAGTACGA	3.17	4.93	-0.628	-1.19	0.0321	0.443	-0.412	1.53	-0.348	1.57	1.16	1.49	1.3	-0.851	1.71	0.704	-0.463	-0.292	0.0843
TCATATAGGTAAATGCTAGGTGAAAATCCGATCT	3.71	2.37	1.79	1.14	1.06	0.505	0.518	0.922	1.61	0.432	0.208	0.578	0.633	1.54	0.795	1.24	0.427	0.793	0.374
ACTATTAGTTGACTTAGGGCAACCGATACGACGC	-0.304	0.722	1.07	1.09	-0.697	0.217	0.409	0.353	0.643	0.958	0.899	0.818	1.01	0.684	0.661	1.53	0.316	0.152	0.121
TCTTGTAGATCAGCAGGTTAAGAATGCTGGCCAA	1.36	0.428	-0.195	-0.491	0.12	0.00264	-0.0255	0.239	-0.0617	0.12	0.138	-0.0809	-0.427	0.415	0.165	0.0436	-0.197	0.397	-0.438
GCTTACGGGCCAAAGGTTATAGCATGAATAGAAT	1.06	3.69	-0.252	0.373	0.626	2.27	0.0168	3.13	0.0801	1.81	1.29	2.77	1.04	0.36	3.01	1.58	-0.515	0.816	-0.0468
CCGACTTGGGCAAGGTTACCATAACGCACAGCCA	0.0909	0.144	-0.175	-0.816	0.358	0.327	0.162	0.774	0.309	0.889	0.919	0.796	0.586	0.164	1.05	1.17	0.449	0.176	0.117
